Results reported in PubChem BioAssay (Tox21).
Unmarked numbers belong to inactive results. Records with an inconclusive call do not appear. A call without a number means that no potency is given here. Active and inactive are the calls of the source. Unless noted, the call rests on the fitted dose curve; in most records, active means well fitted curve in the direction sought with a large enough effect in the repeat runs; inconclusive means weak or mixed curves; inactive means no such curve, though single readings can be large; an effect the other way counts as inactive or inconclusive.

Columns and labels:
[1] = target: Estrogen receptor (Homo sapiens) (UniProt P03372); assay: qHTS assay to identify small molecule antagonists of the estrogen receptor alpha (ER-alpha) signaling pathway using the BG1 cell line in the presence of 0.1 nM 17-beta-estradiol (AID 1259244); further: nearly all actives have a fitted effect of over 50% in size
Estrogen receptor (Homo sapiens), sequence (P03372 whole entry, looked up): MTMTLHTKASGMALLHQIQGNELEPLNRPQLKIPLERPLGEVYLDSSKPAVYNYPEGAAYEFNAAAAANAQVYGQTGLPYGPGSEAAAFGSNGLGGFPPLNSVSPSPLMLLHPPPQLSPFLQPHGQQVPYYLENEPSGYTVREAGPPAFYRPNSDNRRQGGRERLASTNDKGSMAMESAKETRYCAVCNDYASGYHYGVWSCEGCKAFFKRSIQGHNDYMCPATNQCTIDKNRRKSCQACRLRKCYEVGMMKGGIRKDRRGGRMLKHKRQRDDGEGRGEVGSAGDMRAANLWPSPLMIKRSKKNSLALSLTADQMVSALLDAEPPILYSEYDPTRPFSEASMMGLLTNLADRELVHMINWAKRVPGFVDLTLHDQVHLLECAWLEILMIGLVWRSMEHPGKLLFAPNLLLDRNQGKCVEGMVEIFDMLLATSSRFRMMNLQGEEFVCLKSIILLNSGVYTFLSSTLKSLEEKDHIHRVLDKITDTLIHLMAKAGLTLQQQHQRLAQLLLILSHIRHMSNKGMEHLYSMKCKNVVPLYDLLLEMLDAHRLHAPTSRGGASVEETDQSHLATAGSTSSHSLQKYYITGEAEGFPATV
Outline: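 VM7Luc4E2; 4xERE-luciferase; 0.1 nM E2 final; 22 h co-incubation, 37C; ONE-Glo luminescence after 30 min at room temperature.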

[2] = qHTS assay to identify small molecule phospholipidosis (PLD) inducers (AID 1259344; active means well fitted curve in the direction sought with a large enough effect; an effect the other way counts as inactive or inconclusive)
Outline: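 Quantitative HTS in HepG2: compound plus LipidTOX Red dye for 24 h, paraformaldehyde fixation with Hoechst 33342, widefield high-content imaging; amiodarone as positive and DMSO as negative control.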

[3] = qHTS assay to identify small molecule HDAC inhibitors (AID 1259364);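 further: wild-type HCT-116 cells with endogenous class I/II HDAC activity; top concentration of the series differs between compounds; nearly all actives have a fitted effect of over 45% in size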
Outline: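 Relative class I and II HDAC activity is taken from the luminogenic signal in HCT-116 cells, with compound exposure 2 hr and reagent development 30 min at room temperature.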

[4] = qHTS assay to identify small molecule HDAC inhibitors - cell viability counter screen (AID 1259365); further: series mostly up to about 92 µM; nearly all actives have a fitted effect of over 50% in size
Outline: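 After overnight seeding at 1,500 cells per well, wild-type HCT-116 cultures took up compounds in DMSO for 2hr at 37 C. Viable cell content came from luminescence with CellTiter-Glo.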

[5] = qHTS assay to identify small molecule agonists of the sonic hedgehog signaling (Shh) pathway - cell viability counter screen (AID 1259366); further: nearly all actives have a fitted effect of over 50% in size
Outline: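 Same-well cytotoxicity read. Gli1-Luc reporter 3T3 cells; compounds 24hr, 37C/5% CO2; CellTiter-Fluor fluorescence.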

[6] = qHTS assay to identify small molecule antagonists of the sonic hedgehog signaling (Shh) pathway - cell viability counter screen (AID 1259367); further: nearly all actives have a fitted effect of over 55% in size
Outline: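 Seed 3T3 Gli1-Luc cells at 2,000 per well; incubate 4 hr; add compound in DMSO, then conditioned medium; incubate at 37C with 5% CO2; add CellTiter-Fluor after 23 hr; read fluorescence 1 hr later.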

[7] = qHTS assay to identify small molecule agonists of the sonic hedgehog signaling (Shh) pathway (AID 1259368; calls by dose curve;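 further: NIH/3T3-derived 3T3Gli1-Luc cells carrying a stable Gli1-driven firefly luciferase reporter; series mostly up to about 92 µM; nearly all actives have a fitted effect of over 15% in size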)
Outline: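 Mouse fibroblast (NIH/3T3) reporter cells with stably integrated Gli1-Luc were treated 24 hr with compound; firefly luciferase luminescence served as the read-out.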

[8] = qHTS assay to identify small molecule antagonists of the sonic hedgehog signaling (Shh) pathway (AID 1259369; calls by dose curve; further: nearly all actives have a fitted effect of over 45% in size; further: potency means the concentration at half of the fitted maximal effect)
Outline: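 Conditioned medium drives Shh signalling in 3T3Gli1-Luc cells; compounds in DMSO co-applied, 24hr at 37 C, then luciferase luminescence.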

[9] = target: Estrogen receptor beta (Homo sapiens) (UniProt Q92731); assay: qHTS assay to identify small molecule agonists of the estrogen receptor beta (ER-beta) signaling pathway (AID 1259377; active means well fitted activation curve with a large enough effect in the signal ratio in the repeat runs, not every such curve was filed as active; the % refers to the signal ratio)
Estrogen receptor beta (Homo sapiens), sequence (Q92731 whole entry, looked up): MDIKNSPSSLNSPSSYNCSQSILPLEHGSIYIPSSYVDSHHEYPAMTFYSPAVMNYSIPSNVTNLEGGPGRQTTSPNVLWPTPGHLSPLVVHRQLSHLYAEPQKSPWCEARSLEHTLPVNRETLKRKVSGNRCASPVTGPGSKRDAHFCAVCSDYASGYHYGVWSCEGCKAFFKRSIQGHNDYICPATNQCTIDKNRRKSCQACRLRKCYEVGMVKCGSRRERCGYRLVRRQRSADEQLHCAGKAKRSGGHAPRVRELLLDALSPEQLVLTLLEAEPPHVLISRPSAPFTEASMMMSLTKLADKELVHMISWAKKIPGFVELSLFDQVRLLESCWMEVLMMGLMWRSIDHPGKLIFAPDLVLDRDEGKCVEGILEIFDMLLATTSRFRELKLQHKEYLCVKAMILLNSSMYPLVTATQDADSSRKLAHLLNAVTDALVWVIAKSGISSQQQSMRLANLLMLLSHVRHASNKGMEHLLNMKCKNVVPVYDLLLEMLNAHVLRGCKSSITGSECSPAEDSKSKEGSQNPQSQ
Outline: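 Read-out: beta-lactamase FRET fluorescence. Cell line: ER-beta-UAS-bla HEK293T in 2% charcoal-stripped FBS. Exposure: 16 hr at 37C. Substrate step: 2 h at room temperature.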

[10] = target: Estrogen receptor beta (Homo sapiens) (UniProt Q92731); assay: qHTS assay to identify small molecule antagonists of the estrogen receptor beta (ER-beta) signaling pathway (AID 1259378; active means well fitted inhibition curve with a large enough effect in the signal ratio in the repeat runs, not every such curve was filed as active; the % refers to the signal ratio)
Outline: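 ER-beta-UAS-bla HEK293T cells in 2% charcoal-stripped FBS medium treated with compound plus 1nM final 17-beta-estradiol for 16 hr at 37C. Beta-lactamase reporter read by FRET substrate fluorescence after 2 hours at room temperature.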

[11] = qHTS assay to identify small molecule agonists of the androgen receptor (AR) signaling pathway in the presence of an antagonist - cell viability counter screen (AID 1259379);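 further: MDA-kb2 human breast cancer cells carrying an MMTV luciferase reporter; series mostly up to about 92 µM; nearly all actives have a fitted effect of over 25% in size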
Outline: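 A CellTiter-Fluor read-out measured viability of MDA-kb2 reporter cells (MMTV promoter with AR and GR response elements). Treatment: nilutamide 3.0uM final with compounds at 15 concentrations, 16 hr, 37C, 0% CO2.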

[12] = qHTS assay to identify small molecule antagonists of the estrogen receptor beta (ER-beta) signaling pathway - cell viability counter screen (AID 1259382); further: series mostly up to about 92 µM; nearly all actives have a fitted effect of over 55% in size
Outline: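 Agonist-stimulated (1nM E2) ER-beta-UAS-bla HEK293T cells are incubated with library compounds for 16 hr at 37C. Cell viability is then assessed in the reporter-assay wells by adding CellTiter-Glo and reading luminescence after 30 min.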

[13] = target: Estrogen receptor (Homo sapiens) (UniProt P03372); assay: qHTS assay to identify small molecule agonists of the estrogen receptor alpha (ER-alpha) signaling pathway in the presence of an antagonist (AID 1259383; calls by dose curve; further: top concentration of the series differs between compounds; nearly all actives have a fitted effect of over 15% in size)
Outline: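 Using VM7Luc4E2 cells seeded 24hr before treatment, antagonist ICI-182,780 (10.0nM final) was added, followed by compounds at 15 concentrations. Plates incubated 22hr; ONE-Glo luminescence quantified reporter activity.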

[14] = qHTS assay to identify small molecule agonists or antagonists of the thyroid stimulating hormone receptor (TSHR) signaling pathway - wild type cell line counter screen (AID 1259384; calls by dose curve)
Outline: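 Wild-type Hek293 cells, 800/well, 18 h at 37C, then compound with Ro20-1724 for 30 min RT. cAMP by HTRF (cAMP-d2/anti-cAMP cryptate), 1 h RT, fluorescence read. 15 concentrations, triplicates.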

[15] = target: Thyrotropin receptor (Homo sapiens) (UniProt P16473); assay: qHTS assay to identify small molecule antagonists of the thyroid stimulating hormone receptor (TSHR) signaling pathway (AID 1259385; calls by dose curve; further: nearly all actives have a fitted effect of over 20% in size)
Thyrotropin receptor (Homo sapiens), sequence (P16473 whole entry, looked up): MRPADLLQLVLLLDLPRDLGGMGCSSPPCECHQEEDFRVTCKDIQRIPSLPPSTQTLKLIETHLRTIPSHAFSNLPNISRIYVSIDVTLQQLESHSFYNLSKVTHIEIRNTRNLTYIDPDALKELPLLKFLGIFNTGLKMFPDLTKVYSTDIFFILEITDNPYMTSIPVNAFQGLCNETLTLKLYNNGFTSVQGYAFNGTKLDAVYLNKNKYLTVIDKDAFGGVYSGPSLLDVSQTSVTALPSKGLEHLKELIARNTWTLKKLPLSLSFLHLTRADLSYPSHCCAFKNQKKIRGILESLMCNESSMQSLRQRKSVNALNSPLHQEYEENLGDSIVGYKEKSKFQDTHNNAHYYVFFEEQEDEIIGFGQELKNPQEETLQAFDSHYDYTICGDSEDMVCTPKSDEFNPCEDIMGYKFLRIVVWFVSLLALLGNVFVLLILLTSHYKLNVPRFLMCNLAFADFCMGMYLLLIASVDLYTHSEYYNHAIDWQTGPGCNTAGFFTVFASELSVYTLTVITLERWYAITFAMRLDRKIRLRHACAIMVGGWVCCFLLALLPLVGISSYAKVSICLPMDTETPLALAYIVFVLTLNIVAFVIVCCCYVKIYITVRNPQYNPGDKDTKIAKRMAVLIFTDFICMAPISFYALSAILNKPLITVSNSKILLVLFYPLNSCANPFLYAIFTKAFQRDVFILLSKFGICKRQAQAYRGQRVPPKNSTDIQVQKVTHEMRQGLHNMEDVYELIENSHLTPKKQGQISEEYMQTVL
Outline: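 TSHR-HEK293 cells (800/well) plated 18 h, then compounds with Ro20-1724 and TSH at 1.5 ng/mL final, 30 min at room temperature. cAMP quantified by HTRF (cAMP-d2/anti-cAMP-cryptate, 1 h); 15 concentrations in triplicate.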

[16] = qHTS assay to identify small molecule agonists of the estrogen receptor alpha (ER-alpha) signaling pathway in the presence of an antagonist - cell viability counter screen (AID 1259386);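 further: series mostly up to about 92 µM; cells exposed to compounds for 22 h at 37 °C before the viability read; nearly all actives have a fitted effect of over 30% in size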
Outline: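 ICI-182,780 at 10.0nM final accompanies the compound titration (15 concentrations, 22hr, 37C) on VM7Luc4E2 cells. The CellTiter-Fluor fluorescence readout runs in the same wells as the luciferase assay.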

[17] = target: Progesterone receptor (Homo sapiens) (UniProt P06401); assay: qHTS assay to identify small molecule agonists of the progesterone receptor (PR) signaling pathway (AID 1346784; calls by dose curve; further: nearly all actives have a fitted effect of over 30% in size)
Progesterone receptor (Homo sapiens), sequence (P06401 whole entry, looked up): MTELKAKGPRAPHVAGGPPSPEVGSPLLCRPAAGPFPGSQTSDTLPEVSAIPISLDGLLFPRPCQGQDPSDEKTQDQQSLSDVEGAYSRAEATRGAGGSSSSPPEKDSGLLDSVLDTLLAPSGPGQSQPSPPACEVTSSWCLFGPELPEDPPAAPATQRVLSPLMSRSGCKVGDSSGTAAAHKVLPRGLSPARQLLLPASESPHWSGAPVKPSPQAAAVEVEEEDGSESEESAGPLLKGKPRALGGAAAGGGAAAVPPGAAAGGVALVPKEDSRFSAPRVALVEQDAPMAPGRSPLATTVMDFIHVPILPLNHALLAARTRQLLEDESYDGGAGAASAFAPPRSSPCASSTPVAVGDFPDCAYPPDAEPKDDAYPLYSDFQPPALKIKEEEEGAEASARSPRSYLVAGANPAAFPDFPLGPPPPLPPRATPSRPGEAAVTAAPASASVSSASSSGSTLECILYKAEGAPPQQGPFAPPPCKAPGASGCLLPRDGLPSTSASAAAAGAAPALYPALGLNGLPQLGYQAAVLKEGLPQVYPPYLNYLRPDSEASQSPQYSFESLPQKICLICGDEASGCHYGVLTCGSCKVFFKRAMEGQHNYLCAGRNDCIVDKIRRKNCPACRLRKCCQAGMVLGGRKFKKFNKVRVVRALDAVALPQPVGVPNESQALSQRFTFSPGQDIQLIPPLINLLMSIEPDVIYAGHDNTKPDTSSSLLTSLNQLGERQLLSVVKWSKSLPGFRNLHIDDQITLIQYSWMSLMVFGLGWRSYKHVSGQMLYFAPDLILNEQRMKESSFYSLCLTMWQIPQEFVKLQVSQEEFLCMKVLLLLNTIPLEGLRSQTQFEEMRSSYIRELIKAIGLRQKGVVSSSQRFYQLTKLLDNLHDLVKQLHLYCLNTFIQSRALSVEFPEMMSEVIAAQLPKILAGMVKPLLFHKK
Outline: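 Compounds were tested for PR agonism in HEK 293T cells bearing a beta-lactamase gene under UAS control. Treatment lasted 16 hr at 37C; signal came from fluorescence of a FRET substrate.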

[18] = qHTS assay to identify small molecule agonists of the estrogen receptor beta (ER-beta) signaling pathway - cell viability counter screen (AID 1259380); further: nearly all actives have a fitted effect of over 30% in size
Outline: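 Cells used were ER-beta-UAS-bla HEK293T in medium with 2% charcoal-stripped FBS. They were treated for 16 hr at 37C. Viability came from CellTiter-Glo luminescence.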

[19] = target: Progesterone receptor (Homo sapiens) (UniProt P06401); assay: qHTS assay to identify small molecule antagonists of the progesterone receptor (PR) signaling pathway (AID 1346795; active means well fitted inhibition curve with a large enough effect in the signal ratio in the repeat runs, not every such curve was filed as active; the % refers to the signal ratio)
Outline: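 In HEK293T cells bearing the PR-UAS-bla reporter, compound effects on promegestone-driven (1 nM) beta-lactamase expression are assessed after 16 hr using a fluorescent FRET substrate incubated 2 hr at room temperature.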

[20] = target: Androgen receptor (Homo sapiens) (UniProt P10275); assay: qHTS assay to identify small molecule agonists of the androgen receptor (AR) signaling pathway in the presence of an antagonist (AID 1259381; calls by dose curve; further: nearly all actives have a fitted effect of over 15% in size)
Androgen receptor (Homo sapiens), sequence (P10275 whole entry, looked up): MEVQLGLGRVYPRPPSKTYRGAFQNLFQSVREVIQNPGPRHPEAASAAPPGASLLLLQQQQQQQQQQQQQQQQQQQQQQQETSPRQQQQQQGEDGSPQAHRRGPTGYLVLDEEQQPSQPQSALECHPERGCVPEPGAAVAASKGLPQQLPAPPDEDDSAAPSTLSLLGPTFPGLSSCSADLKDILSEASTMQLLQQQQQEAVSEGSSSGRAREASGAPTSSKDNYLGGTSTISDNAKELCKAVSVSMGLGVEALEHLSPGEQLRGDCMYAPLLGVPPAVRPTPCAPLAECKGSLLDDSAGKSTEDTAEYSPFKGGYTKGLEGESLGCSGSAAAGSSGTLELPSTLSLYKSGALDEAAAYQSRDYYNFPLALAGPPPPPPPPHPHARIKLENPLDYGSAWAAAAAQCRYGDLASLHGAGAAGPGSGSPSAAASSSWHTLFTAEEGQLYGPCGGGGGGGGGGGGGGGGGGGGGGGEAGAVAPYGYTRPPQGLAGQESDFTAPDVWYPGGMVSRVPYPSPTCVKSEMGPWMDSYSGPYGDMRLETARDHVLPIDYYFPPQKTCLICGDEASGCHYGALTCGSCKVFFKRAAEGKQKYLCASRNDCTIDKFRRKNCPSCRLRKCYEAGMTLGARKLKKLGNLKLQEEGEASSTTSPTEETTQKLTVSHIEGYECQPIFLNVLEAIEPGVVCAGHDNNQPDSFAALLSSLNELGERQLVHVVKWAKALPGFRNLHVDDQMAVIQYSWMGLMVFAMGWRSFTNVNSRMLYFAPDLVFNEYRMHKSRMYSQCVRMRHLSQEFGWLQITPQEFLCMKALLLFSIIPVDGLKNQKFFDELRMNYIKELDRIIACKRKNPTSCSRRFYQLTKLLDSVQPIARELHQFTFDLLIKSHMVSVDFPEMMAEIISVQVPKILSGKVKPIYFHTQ
Outline: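 Using human MDA-kb2 cells with an MMTV promoter–luciferase construct (AR and GR response elements), agonist activity is scored under 3.0uM nilutamide (final) co-treatment; 16hr incubation, 37C, luminescence readout via ONE-Glo.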

| Structure (SMILES) | Potency [1] | Potency [2] | Potency [3] | outcome [4] | Potency [5] | Potency [6] | outcome [7] | Potency [8] | Potency [9] | Potency [10] | Potency [11] | Potency [12] | Potency [13] | Potency [14] | Potency [15] | Potency [16] | outcome [17] | Potency [18] | Potency [19] | Potency [20] |
| --- | --- | --- | --- | --- | --- | --- | --- | --- | --- | --- | --- | --- | --- | --- | --- | --- | --- | --- | --- | --- |
| N=C(N=C(N)N)N1CCOCC1 | inactive | inactive | inactive | inactive | inactive | inactive | inactive | inactive | inactive | inactive | inactive | inactive | inactive | inactive | inactive | inactive | inactive | – | – | – |
| C[C@H](CCC(=O)O)[C@H]1CC[C@H]2[C@@H]3[C@H](O)C[C@@H]4C[C@H](O)CC[C@]4(C)[C@H]3CC[C@]12C | inactive | inactive | inactive | inactive | inactive | – | inactive | inactive | inactive | – | inactive | inactive | inactive | inactive | inactive | inactive | – | – | – | – |
| CN(c1nccc(=O)[nH]1)C1CCN(c2nc3ccccc3n2Cc2ccc(F)cc2)CC1 | inactive | inactive | inactive | inactive | inactive | inactive | – | inactive | – | – | inactive | inactive | inactive | inactive | inactive | inactive | – | – | – | – |
| CCN(CC)C(C)CN1c2ccccc2Sc2ccccc21 (centres undefined) | inactive | inactive | inactive | inactive | – | – | – | inactive | – | inactive | inactive | inactive | inactive | inactive | inactive | inactive | inactive | inactive | – | – |
| CCN1CCC[C@H]1CNC(=O)c1c(OC)ccc(Br)c1OC | inactive | inactive | inactive | inactive | inactive | – | inactive | inactive | inactive | inactive | inactive | inactive | inactive | inactive | inactive | inactive | inactive | inactive | inactive | – |
| C[Si](C)O[Si](C)(C)O[Si](C)(C)O[Si](C)C | inactive | – | inactive | inactive | inactive | inactive | inactive | inactive | – | – | inactive | inactive | inactive | inactive | inactive | inactive | inactive | inactive | inactive | – |
| CC(=O)SCc1ccco1 | inactive | – | inactive | inactive | inactive | inactive | inactive | inactive | inactive | inactive | inactive | inactive | inactive | inactive | inactive | inactive | inactive | inactive | inactive | inactive |
| CC(C)CCCC(C)CCO (centres undefined) | inactive | – | inactive | inactive | inactive | inactive | inactive | 61.1 µM (active) | – | inactive | inactive | inactive | inactive | inactive | inactive | inactive | – | inactive | – | inactive |
| CCCCOC(=O)/C=C\C(=O)OCCCC | inactive | – | inactive | inactive | inactive | inactive | inactive | inactive | inactive | – | inactive | inactive | inactive | inactive | inactive | inactive | inactive | – | inactive | – |
| Cc1cc(NC(=O)C(=O)O)cc(C)c1Oc1ccc(O)c2c1CCC2 | inactive | – | inactive | inactive | inactive | inactive | inactive | inactive | – | – | inactive | inactive | inactive | – | – | inactive | – | – | inactive | inactive |
| COc1ccc(C(C)=O)cc1 | inactive | – | inactive | inactive | inactive | inactive | inactive | inactive | – | inactive | inactive | inactive | inactive | – | – | inactive | inactive | – | inactive | inactive |
| O=C(O)C1CCC(C(=O)O)CC1 (centres undefined) | inactive | – | inactive | inactive | inactive | inactive | inactive | inactive | inactive | inactive | inactive | inactive | inactive | – | inactive | inactive | inactive | – | inactive | – |
| CC(=O)/C=C/C1C(C)=CCCC1(C)C (centres undefined) | inactive | – | inactive | inactive | inactive | inactive | inactive | inactive | – | – | inactive | inactive | inactive | – | – | inactive | inactive | inactive | – | – |
| CCOC(=O)CC(C)C | inactive | – | inactive | inactive | inactive | inactive | inactive | inactive | inactive | inactive | inactive | inactive | inactive | – | inactive | inactive | inactive | – | inactive | – |
| Nc1ccc(C(=O)N2CC3CC(CN(Cc4ccccc4)C3)C2)cc1 | inactive | – | inactive | inactive | inactive | inactive | inactive | inactive | inactive | inactive | inactive | inactive | inactive | – | inactive | inactive | – | – | – | – |
| CC(=O)N(CC(=O)N(C)C)c1ccccc1 | inactive | – | inactive | inactive | inactive | inactive | inactive | inactive | inactive | inactive | inactive | inactive | inactive | inactive | inactive | inactive | – | inactive | inactive | – |
| OCC1CC2CC1C1CCC(CO)C21 (centres undefined) | inactive | – | inactive | inactive | inactive | inactive | inactive | inactive | – | – | inactive | – | inactive | inactive | inactive | inactive | – | – | – | – |
